Measurements: PubChem BioAssay (NCATS)
A number with no mark means an inactive call. Unless noted, calls follow the shape of the dose curve; as a rule, active = well fitted curve in the direction sought with a large enough effect (not every such curve was filed as active); inconclusive = small, poorly fitted or top-dose-only effect, or effect the other way, or another doubt; inactive = no such curve, though single readings can be large or run the other way.

Target: Pyruvate kinase PKM (Homo sapiens) (UniProt P14618)
Sequence (P14618 whole entry, looked up): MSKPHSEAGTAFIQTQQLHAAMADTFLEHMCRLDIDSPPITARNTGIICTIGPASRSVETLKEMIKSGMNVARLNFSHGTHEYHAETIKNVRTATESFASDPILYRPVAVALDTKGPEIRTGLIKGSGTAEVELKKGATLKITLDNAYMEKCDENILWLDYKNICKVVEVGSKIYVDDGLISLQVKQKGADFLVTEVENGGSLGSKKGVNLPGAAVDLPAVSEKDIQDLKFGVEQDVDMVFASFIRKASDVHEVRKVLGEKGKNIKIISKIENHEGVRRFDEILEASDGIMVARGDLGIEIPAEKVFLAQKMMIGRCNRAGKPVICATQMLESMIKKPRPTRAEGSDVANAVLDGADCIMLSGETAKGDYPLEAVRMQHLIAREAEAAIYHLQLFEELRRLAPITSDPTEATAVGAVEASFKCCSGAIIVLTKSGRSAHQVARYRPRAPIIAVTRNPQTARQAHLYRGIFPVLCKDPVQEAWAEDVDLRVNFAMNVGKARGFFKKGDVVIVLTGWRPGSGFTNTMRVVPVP
Experiment: qHTS Assay for Activators of Human Muscle Pyruvate Kinase (AID 954);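 also: 0% = uninhibited enzyme and -100% = no enzyme or full thiadiazolimine inhibition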
Details: purified human muscle pyruvate kinase, luciferase-coupled luminescence, 1 h; series mostly up to 57.5 µM; activity change, negative = inhibition: at the top concentration
How it was run: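 Enzyme was run at intermediate activity so both inhibitors and activators could be detected. ATP formed from ADP and PEP by 0.1 nM human PKM2 during a 1 h room-temperature incubation was quantified by coupled luciferase luminescence.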

Compound	activity change, negative = inhibition
Cn1ccc2cc3c(cc21)CCN3C(=O)Nc1cccnc1	-104%
CCOC(=O)c1ncn2c1CN(C)C(=O)c1cc(F)ccc1-2	7.5%
NC(=O)OCC(COC(N)=O)c1ccccc1	-32.4%
COc1cc2c(c(OC)c1OC)-c1ccc(OC)c(=O)cc1[C@@H](NC(C)=O)CC2	0.505%
CCOC(=O)Nc1ccc(NCc2ccc(F)cc2)nc1N	3.9%
CN1C(C(=O)Nc2ccccn2)=C(O)c2ccccc2S1(=O)=O	-17.5%
O=C(Nc1ccc([N+](=O)[O-])cc1Cl)c1cc(Cl)ccc1O	-81.5%
CC(C)Cc1ccc(C(C)C(=O)O)cc1 (stereo not given)	-19.9%
Clc1ccccc1C(c1ccccc1)(c1ccccc1)n1ccnc1	-7.06%
CCOC(=O)C(C)(C)Oc1ccc(Cl)cc1	-3.38%
Cc1cnc(C(=O)NCCc2ccc(S(=O)(=O)NC(=O)NC3CCCCC3)cc2)cn1	-15.6%
O=C1c2c(O)ccc(O)c2C(=O)c2c(NCCNCCO)ccc(NCCNCCO)c21	-34.3%
O=C(c1ccc(F)cc1)C1CCN(CCn2c(=O)[nH]c3ccccc3c2=O)CC1	0.186%
CN(C)C(=O)C(CCN1CCC(O)(c2ccc(Cl)cc2)CC1)(c1ccccc1)c1ccccc1	-16.4%
CN1CCC(=C2c3ccccc3CC(=O)c3sccc32)CC1	-15.3%
O=C(C1CCCCC1)N1CC(=O)N2CCc3ccccc3C2C1 (stereo not given)	10.4%
Cn1cnc2c1c(=O)[nH]c(=O)n2C	0.584%

Target: Pyruvate kinase (Leishmania mexicana) (UniProt Q27686)
Sequence (Q27686 2-499 E452W): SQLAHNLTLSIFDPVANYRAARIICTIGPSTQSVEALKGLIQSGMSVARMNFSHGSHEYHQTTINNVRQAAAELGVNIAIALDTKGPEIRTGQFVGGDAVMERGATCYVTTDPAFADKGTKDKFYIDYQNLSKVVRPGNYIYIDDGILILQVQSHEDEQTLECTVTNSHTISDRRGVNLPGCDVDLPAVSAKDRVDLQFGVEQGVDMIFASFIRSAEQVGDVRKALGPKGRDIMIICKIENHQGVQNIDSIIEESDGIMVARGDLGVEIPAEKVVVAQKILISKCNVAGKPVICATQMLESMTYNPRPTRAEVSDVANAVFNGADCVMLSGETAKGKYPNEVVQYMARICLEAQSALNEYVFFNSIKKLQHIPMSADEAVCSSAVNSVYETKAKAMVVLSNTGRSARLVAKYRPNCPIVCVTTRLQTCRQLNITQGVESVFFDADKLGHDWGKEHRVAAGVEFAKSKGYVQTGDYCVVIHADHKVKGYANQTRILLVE
Experiment: qHTS Validation Assay for Activators of Leishmania Mexicana Pyruvate Kinase (AID 959; active = well fitted activation curve with a large enough effect)
Details: purified L. mexicana pyruvate kinase, enzyme activity; series mostly up to 57.5 µM; activity change, positive = activation: at the top concentration
From the text: NIH Molecular Libraries Screening Centers Network [MLSCN]
NIH Chemical Genomics Center [NCGC]
PI names: Malcom Walkinshaw, Hugh Morgan and Linda Gilmore
University of Edinburgh, Edinburgh, UK
Species of Leishmania are responsible for a wide spectrum of diseases throughout the tropics and subtropics, ranging from self-healing ulcers to highly disfiguring lesions and serious, often lethal visceral diseases, such as kala-azar. In Leishmania spp. it has been shown that both sugar uptake and gluconeogenesis are necessary to synthesize sufficient hexose-phosphate required for the production of glycoconjugates and the intracellular polysaccharide mannan which are essential for both replication and virulence of the parasites. Therefore, most of the enzymes participating in glycolysis and gluconeogenesis are expected to be essential (Naderer et al., 2006). The assay described here targets pyruvate kinase from Leishmania mexicania (LmPYK) that was obtained as a highly purified preparation from the University of Edinburgh (E451W mutant was provided). A 1536 well assay protocol was set up and validated by screening the LOPAC library in triplicate as an eight point concentration-titration series using the qHTS platform developed at the NCGC.
NCGC Assay Protocol Summary:
Three uL of substrate mix (final concentrations, 50 mM imidazole pH 7.2, 50 mM KCl, 7 mM MgCl2, 0.5 mM PEP, 0.1 mM ADP, 0.01% Tween 20, 0.05% BSA) was dispensed into white solid medium binding Greiner 1536 well plates. 23 nL of compound were delivered by a pin tool and 1 uL of enzyme mix (final concentration, 0.2 nM LmPYK, 50 mM imidazole pH 7.2, 0.05% BSA) was added. Plates were covered with stainless steel gasket-lined lids and incubated at room temperature for 1 hour. Two uL of detection and kinase stop mix (PKLight, Lonza) was added, and luminescence read by a ViewLux (Perkin Elmer) at 2 second exposure/plate using 2x binning. Controls on each plate were as follows: column 1, sixteen-point titration (1:2 dilutions) in duplicate the LmPK activator LOPAC-C8145 beginning at 57 uM final concentration; column 2, sixteen-point titration (1:2 dilutions) in duplicate activator LOPAC-S4063 beginning at 57 uM final concentration; column 3, column 4 DMSO only. Data were normalized to the neutral control (column 3).

Compound	activity change, positive = activation
Cn1ccc2cc3c(cc21)CCN3C(=O)Nc1cccnc1	-90.9%
O=C(Nc1ccc([N+](=O)[O-])cc1Cl)c1cc(Cl)ccc1O	-71.8%
O=C1c2c(O)ccc(O)c2C(=O)c2c(NCCNCCO)ccc(NCCNCCO)c21	-36%
